Laboratory results taken from PubChem BioAssay.
Where a name gives a salt, the structure may show the parent alone. For some of these results: Entries with a potency or affinity are not part of this list. Calls of active or inactive are those of the source.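 How the source made its calls, unless noted: active means luciferase signal above three times the same-plate solvent-only control wells; inactive means the rest.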 Peptide text beside a SMILES is read from it. * marks the point of attachment. Tfa = O=C(C(F)(F)F)*

Tests used:
[1] = molecular target: Mitogen-activated protein kinase 7 (Homo sapiens) (UniProt Q13164); assay: ERK5 transactivation activators in reporter cells, primary screen, cell-based, HTS (AID 1508626); settings: HeLa Gal4-ERK5 transactivation, 18 h, at 5 µM, stronger effect = higher value;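 further: luciferase driven by Gal4-ERK5 fusion binding five Gal4 sites before minimal TATA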
[2] = molecular target: NAD(+) hydrolase SARM1 (Homo sapiens) (UniProt Q6SZW1); assay: SARM1 TIR NADase inhibitors, cell lysate, NAD-Glo luminescence (AID 1508614;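 active means compound whose remaining NAD level is above about 45 nM, limit read from the data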); settings: SAM-TIR HEK293T lysate NADase, at 1 µM, stronger effect = higher value
[3] = polyglutamine-triggered caspase-3 activation inhibitors, cell-based (AID 1583); settings: polyglutamine-induced caspase-3 activation, cell assay; stronger effect = higher value;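 tested at 10 µM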
[4] = suppressors of polyQ aggregation in yeast, 75Q-TubU reporter (AID 1593); settings: Yeast 75Q polyglutamine aggregation reporter
[5] = rescue of polyQ-huntingtin neuronal dysfunction in worms, whole organism, C. elegans mechanosensory neurons, N-terminal huntingtin (AID 1599); settings: touch response, stronger effect = higher value
[6] = inhibitors of mitochondrial cytochrome c release, biochemical, purified mitochondria (AID 1603); settings: stronger effect = lower value;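 further: mouse liver mitochondria challenged with calcium chloride; signal normalized to the plate average as 100%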
[7] = inhibitors of polyQ protein aggregation (AID 1604); settings: polyglutamine-induced protein aggregation inhibition assay; stronger effect = higher value; tested at 2.5 µM
[8] = enhancers of glutamate uptake in motor neurons, MN-1 cell line (AID 1612); settings: MN-1 motor neuron cells, stronger effect = higher value;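 further: tested at 1 µM final; 0% = mean of DMSO vehicle wells on each plate; positive means more glutamate uptake than control and negative means less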
[9] = reducers of polyQ inclusions in PC12 cells, cell-based, NGF-treated PC12, GFPQ80 (AID 1614); settings: PC12 NGF-treated GFP-polyQ80 inclusion reduction;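 further: lower means fewer inclusions and 0 means no inclusions at all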
[10] = suppressors of polyglutamine aggregation in yeast, 75Q-TubH (AID 1616); settings: S. cerevisiae 75Q-TubH polyglutamine aggregation suppression; stronger effect = higher value

Sequence of NAD(+) hydrolase SARM1 (Homo sapiens) (Q6SZW1 whole entry, looked up): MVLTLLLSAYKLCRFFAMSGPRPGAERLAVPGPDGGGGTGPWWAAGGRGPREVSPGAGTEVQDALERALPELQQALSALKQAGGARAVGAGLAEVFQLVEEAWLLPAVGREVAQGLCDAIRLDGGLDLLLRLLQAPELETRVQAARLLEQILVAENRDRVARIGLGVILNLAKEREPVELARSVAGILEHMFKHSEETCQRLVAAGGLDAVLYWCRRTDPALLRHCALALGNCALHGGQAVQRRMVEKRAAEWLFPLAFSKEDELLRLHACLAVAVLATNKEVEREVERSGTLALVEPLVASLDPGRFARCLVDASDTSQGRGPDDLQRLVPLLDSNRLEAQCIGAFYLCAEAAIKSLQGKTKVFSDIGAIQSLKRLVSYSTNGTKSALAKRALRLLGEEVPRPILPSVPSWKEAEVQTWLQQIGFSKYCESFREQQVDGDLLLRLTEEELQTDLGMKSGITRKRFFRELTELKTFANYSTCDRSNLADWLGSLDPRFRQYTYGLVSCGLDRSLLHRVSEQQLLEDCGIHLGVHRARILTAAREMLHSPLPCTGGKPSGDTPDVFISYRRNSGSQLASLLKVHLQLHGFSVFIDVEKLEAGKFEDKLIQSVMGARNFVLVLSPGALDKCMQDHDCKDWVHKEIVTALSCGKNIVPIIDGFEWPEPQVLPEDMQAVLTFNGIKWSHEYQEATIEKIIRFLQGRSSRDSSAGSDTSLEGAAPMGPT
Sequence of Mitogen-activated protein kinase 7 (Homo sapiens) (Q13164 whole entry, looked up, the tested form may be a part): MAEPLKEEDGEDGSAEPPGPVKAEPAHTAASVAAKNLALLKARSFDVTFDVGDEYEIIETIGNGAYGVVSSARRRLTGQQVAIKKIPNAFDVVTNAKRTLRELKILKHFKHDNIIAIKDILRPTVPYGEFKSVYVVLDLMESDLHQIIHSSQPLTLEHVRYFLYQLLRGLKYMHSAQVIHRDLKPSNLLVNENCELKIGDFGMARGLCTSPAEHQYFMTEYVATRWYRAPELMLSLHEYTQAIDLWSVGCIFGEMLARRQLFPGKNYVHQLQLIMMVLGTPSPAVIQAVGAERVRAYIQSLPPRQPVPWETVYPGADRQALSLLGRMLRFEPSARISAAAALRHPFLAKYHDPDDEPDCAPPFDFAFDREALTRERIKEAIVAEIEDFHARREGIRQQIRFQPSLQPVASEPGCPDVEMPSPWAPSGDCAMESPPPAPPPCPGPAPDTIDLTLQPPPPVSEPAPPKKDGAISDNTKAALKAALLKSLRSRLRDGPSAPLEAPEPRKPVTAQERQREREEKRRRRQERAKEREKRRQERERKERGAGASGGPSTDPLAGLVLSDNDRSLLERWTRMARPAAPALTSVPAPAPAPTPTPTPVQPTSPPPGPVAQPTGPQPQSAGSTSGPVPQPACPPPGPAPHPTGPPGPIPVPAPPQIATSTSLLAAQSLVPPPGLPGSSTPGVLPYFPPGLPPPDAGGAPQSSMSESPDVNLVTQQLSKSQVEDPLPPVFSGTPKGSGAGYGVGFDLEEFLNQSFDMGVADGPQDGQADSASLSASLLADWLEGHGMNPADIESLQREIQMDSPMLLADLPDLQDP

SMILES: C=C1C(=O)C23C(O)C1CCC2C12COC3(O)C(O)C1C(C)(C)CCC2O (stereo not given)
- luciferase signal [1]: 108 AU (inactive)

SMILES: CCCCC/C=C/CCC(=O)N[C@H]1[C@H](Oc2c3cc4cc2Oc2ccc(cc2Cl)[C@@H](O[C@@H]2O[C@H](CO)[C@@H](O)[C@H](O)[C@H]2NC(C)=O)[C@@H]2NC(=O)[C@H](NC(=O)[C@@H]4NC(=O)[C@H]4NC(=O)C(Cc5ccc(c(Cl)c5)O3)NC(=O)[C@@H](N)c3ccc(O)c(c3)Oc3cc(O)cc4c3)c3ccc(O)c(c3)-c3c(OC4O[C@H](CO)[C@@H](O)[C@H](O)[C@@H]4O)cc(O)cc3[C@@H](C(=O)O)NC2=O)O[C@H](CO)[C@@H](O)[C@@H]1O (stereo not given in full)
- luciferase signal [1]: 52 AU (inactive)

SMILES: CC(C)c1c(O)ccc2c1CCC1[C@@](C)(CO)CCC[C@]21C (stereo not given in full)
- luciferase signal [1]: 112 AU (inactive)

SMILES: CC(=O)OC1C[C@@]2(C)C(CC[C@@H]2C(C)=O)C2CCC3=CC(=O)CC[C@]3(C)C12 (stereo not given in full)
- luciferase signal [1]: 108 AU (inactive)

SMILES: CC(=O)[C@@]12O[C@](C)(c3ccccc3)O[C@@H]1C[C@H]1[C@@H]3CCC4=CC(=O)CC[C@]4(C)[C@H]3CC[C@@]12C
- remaining NAD [2]: 10 nM (inactive)
- luciferase signal [1]: 76 AU (inactive)

SMILES: CC(=O)Oc1ccc2c(c1)CC[C@@H]1[C@@H]2CC[C@]2(C)[C@@H](OC(C)=O)CC[C@@H]12
- luciferase signal [1]: 8 AU (inactive)

SMILES: C[C@H]1C[C@@H]2[C@H]([C@@H](O)C[C@@]3(C)[C@H]2CC[C@]3(O)C(=O)COC(=O)CCC(=O)O)[C@@]2(C)C=CC(=O)C=C12
- remaining NAD [2]: 10 nM (inactive)
- luciferase signal [1]: 72 AU (inactive)

SMILES: CN[C@@H]1[C@@H](O)[C@@H](O[C@@H]2[C@@H](O)[C@H](O[C@H]3OC(CN)=CC[C@H]3N)[C@@H](N)C[C@H]2N)OC[C@]1(C)O
- remaining NAD [2]: 10 nM (inactive)
- luciferase signal [1]: 48 AU (inactive)

SMILES: CO/N=C(/C(=O)N[C@@H]1C(=O)N2C(C(=O)OC(C)OC(C)=O)=C(COC(N)=O)CS[C@H]12)c1ccco1 (stereo not given in full)
- luciferase signal [1]: 120 AU (inactive)

SMILES: CC(C)CCC[C@@H](C)[C@H]1CC[C@H]2[C@@H]3CC=C4CC(=O)CC[C@]4(C)[C@H]3CC[C@]12C
- luciferase signal [1]: 20 AU (inactive)

SMILES: CC[C@H](CC[C@@H](C)[C@H]1CC[C@H]2[C@@H]3CC[C@H]4C[C@@H](O)CC[C@]4(C)[C@H]3CC[C@]12C)C(C)C
- luciferase signal [1]: 12 AU (inactive)

SMILES: COC(=O)C[C@H]1C(C)(C)C(=O)[C@@H]2CC3=C4CC(=O)O[C@@H](c5ccoc5)[C@]4(C)CC[C@@H]3[C@@]1(C)C2=O
- luciferase signal [1]: 32 AU (inactive)

SMILES: C/C1=C\CC(C)(C)/C=C/CC2(C)OC2CC1 (stereo not given)
- luciferase signal [1]: 64 AU (inactive)

SMILES: C[C@]12C=CC(=O)C=C1CC[C@@H]1[C@@H]2[C@@H](O)C[C@@]2(C)[C@H]1CC[C@]2(O)C(=O)COP(=O)(O)O
- remaining NAD [2]: 10 nM (inactive)
- luciferase signal [1]: 96 AU (inactive)

SMILES: COc1cc2c(cc1OC)C1Cc3ccc(OC)c(OC)c3CN1CC2 (stereo not given)
- luciferase signal [1]: 52 AU (inactive)

SMILES: CC[C@H]1OC(=O)C[C@@H](O)[C@H](C)[C@@H](O[C@@H]2O[C@H](C)[C@@H](O)[C@H](N(C)C)[C@H]2O)[C@@H](CCN2C[C@H](C)C[C@H](C)C2)C[C@@H](C)C(=O)/C=C/C(C)=C/[C@@H]1CO[C@@H]1O[C@H](C)[C@@H](O)[C@@H](OC)[C@H]1OC
- remaining NAD [2]: 10 nM (inactive)
- luciferase signal [1]: 36 AU (inactive)

SMILES: CC(CNC(=O)c1ccccc1)C(=O)OCC(=O)[C@@]12OC(C)(C)O[C@@H]1CC1C3CCC4=CC(=O)C=C[C@]4(C)[C@@]3(F)[C@@H](O)C[C@@]12C (stereo not given in full)
- inhibition [3]: -1.62%
- score [4]: 1.01
- rescue above control [5]: 13.9
- cytochrome c release ratio [6]: 0.92
- inhibition of aggregation [7]: 100%
- glutamate uptake change [8]: 4.01%
- inclusion score [9]: 2.5
- aggregation suppression score [10]: 1.21

SMILES: Oc1ccc2c(c1)OC[C@]1(O)Cc3cc(O)c(O)cc3[C@H]21
- luciferase signal [1]: 28 AU (inactive)

SMILES: C=C1C(=O)OC2C1CCC1(C)CCC=C(C)C21 (stereo not given)
- inhibition [3]: 56%
- score [4]: 0.7
- rescue above control [5]: 5.32
- cytochrome c release ratio [6]: 0.81
- inhibition of aggregation [7]: -33.3%
- glutamate uptake change [8]: 0.76%
- aggregation suppression score [10]: 0.322

SMILES: CC(NC(=O)C(NC(=O)OCc1ccccc1)C(C)C)C(=O)NC(CC(=O)O)C(=O)OC(F)F (stereo not given)
- inhibition [3]: 59.7%
- score [4]: 1.09
- rescue above control [5]: -1.19
- cytochrome c release ratio [6]: 0.97
- inhibition of aggregation [7]: 0.68%
- glutamate uptake change [8]: 2.37%
- inclusion score [9]: 2
- aggregation suppression score [10]: 1.2

SMILES: CC(C)C(NC(=O)C(Cc1ccc(O)cc1)NC(=O)C(NC(=O)C(F)(F)F)C(C)C)C(=O)O (stereo not drawn) (Tfa-Val-Tyr-Val-OH; configuration not given here)
- luciferase signal [1]: 64 AU (inactive)

SMILES: CC(C)=CCC[C@@H](C)[C@@H]1CC[C@]2(C)C3=C(CC[C@@]12C)[C@@]1(C)CC[C@H](O)C(C)(C)[C@@H]1CC3
- luciferase signal [1]: 68 AU (inactive)

SMILES: CC(=O)OCC(=O)[C@@]1(O)CC[C@H]2C3CCC4=CC(=O)CCC4(C)[C@@]3(F)[C@@H](O)CC21C (stereo not given in full)
- inhibition [3]: 9.6%
- score [4]: 1
- rescue above control [5]: 20.3
- cytochrome c release ratio [6]: 0.71
- inhibition of aggregation [7]: 88.9%
- glutamate uptake change [8]: 7.44%
- inclusion score [9]: 2
- aggregation suppression score [10]: 1.14
